# Experimental data published in PubChem BioAssay (EPA / NIEHS).
# Results filed as inconclusive are left out. Calls of active or inactive are those of the source. How the source made its calls, unless noted: active means hit-call score of the fitted dose curve at least 0.9, where 1 is the maximum; inactive means score below 0.9.
# Columns and labels:
# [1] = target: Paired box protein Pax-6 (Homo sapiens) (UniProt P26367); experiment: ATG_Pax6_CIS: Attagene CIS-FACTORIAL HepG2 Assay for human Paired Box 6 (PAX6) (AID 2282956); details: HepG2 CIS-FACTORIAL PAX6 reporter transcription, RNA readout; actives raise or lower the signal
# In short: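 Values derive from bidirectional curve fitting of reporter mRNA signal relative to DMSO. HepG2 cells bearing transfected cis-regulated MRTUs were exposed for 24 h; transcripts were read by RT-PCR and capillary electrophoresis.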
# [2] = ATG_PXRE_CIS: Attagene CIS-FACTORIAL HepG2 Assay for human Pregnane X Receptor Element (PXRE) (AID 2282957); details: HepG2 Attagene CIS-FACTORIAL PXRE reporter, mRNA; actives raise or lower the signal
# In short: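 Bidirectional activity, baselined to DMSO, derived from reporter mRNA fluorescence (RT-PCR plus capillary electrophoresis) in HepG2 cells bearing cis-promoter reporter units, 24 h exposure.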
# [3] = ATG_PPRE_CIS: Attagene CIS-FACTORIAL HepG2 Assay for human Peroxisome Proliferator-activated Response Element (PPRE) (AID 2282958); details: HepG2 PPRE cis-element reporter, Attagene transcription factor profiling; actives raise or lower the signal
# In short: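 HepG2 cells are transiently transfected with multiplexed cis-promoter reporter units to report endogenous PPAR activity. After 24 h dosing, reporter mRNA is read by RT-PCR and capillary electrophoresis. Fitting is bidirectional against DMSO.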
# [4] = ATG_RORE_CIS: Attagene CIS-FACTORIAL HepG2 Assay for human RAR-related Orphan Receptor Element (RORE) (AID 2282959); details: HepG2 Attagene cis-factorial RORE reporter, mRNA; actives raise or lower the signal
# In short: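 HepG2 cells carrying transiently transfected cis-regulated reporter units; RORE-driven reporter mRNA quantified 24 h post-dosing by RT-PCR, 6-FAM primer extension, HpaI digestion and capillary electrophoresis. Bidirectional fit versus DMSO.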
# [5] = ATG_Sox_CIS: Attagene CIS-FACTORIAL HepG2 Assay for human SRY-box transcription factor (SOX) (AID 2282960); details: HepG2 Attagene cis-factorial SOX reporter, mRNA; actives raise or lower the signal
# In short: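 HepG2 cells transiently transfected with multiple cis-regulated reporter units, then dosed for 24 h. Reporter mRNA quantified by RT-PCR, fluorescent labelling, HpaI digestion and capillary electrophoresis; bidirectional fit versus DMSO.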
# [6] = target: Transcription factor Sp1 (Homo sapiens) (UniProt P08047); experiment: ATG_Sp1_CIS: Attagene CIS-FACTORIAL HepG2 Assay for human Specificity Protein 1 (Sp1) (AID 2282961); details: HepG2 Sp1 cis-reporter transcription, actives raise or lower the signal
# In short: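 HepG2 cells transiently transfected with multiplexed cis-regulated reporter constructs, chemical exposure 24 h. Reporter mRNA quantified by RT-PCR with capillary electrophoresis; bidirectional fit relative to DMSO.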
# [7] = ATG_SREBP_CIS: Attagene CIS-FACTORIAL HepG2 Assay for human Sterol Regulatory Element Binding (SREBP) (AID 2282962); details: HepG2 Attagene cis-factorial SREBP reporter, mRNA; actives raise or lower the signal
# In short: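 Values derive from bidirectional curve fitting with DMSO as baseline. The underlying measurement is reporter mRNA from cis-element-regulated units in transiently transfected HepG2, quantified by RT-PCR and capillary electrophoresis after 24 h exposure.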
# [8] = target: Signal transducer and activator of transcription 3 (Homo sapiens) (UniProt P40763); experiment: ATG_STAT3_CIS: Attagene CIS-FACTORIAL HepG2 Assay for human Signal Transducer and Activator of Transcription 3 (STAT3) (AID 2282963); details: HepG2, Attagene cis-factorial STAT3 reporter transcription; actives raise or lower the signal
# In short: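 Cis-factorial format: endogenous transcription factors in HepG2 drive transfected reporter units. After 24 h treatment, reporter RNA was reverse-transcribed, amplified, FAM-labelled and HpaI-digested before CE analysis; activity scored in both directions against DMSO.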
# [9] = ATG_TCF_b_cat_CIS: Attagene CIS-FACTORIAL HepG2 Assay for human T-Cell-Factor with beta-catenin (TCF/b-cat) (AID 2282965); details: HepG2 TCF/beta-catenin cis-reporter transcription, actives raise or lower the signal
# In short: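 Endogenous transcription factor activity is captured through cis-promoter reporter constructs transiently introduced into human HepG2 liver cells. Induced reporter mRNA is measured after 24 h and fitted bidirectionally relative to DMSO.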
# [10] = ATG_TAL_CIS: Attagene CIS-FACTORIAL HepG2 Assay for human TAL Basal Promoter (AID 2282966); details: HepG2 Attagene cis-factorial TAL promoter reporter; actives raise or lower the signal;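 further: background control endpoint measuring basal TAL promoter reporter mRNA not a specific factor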
# In short: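 Human hepatoma HepG2 cells, transfected with promoter-regulated reporter units, were treated 24 h. Reporter transcript levels, measured through RT-PCR and capillary electrophoresis, were fitted for gain or loss relative to DMSO.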
# [11] = ATG_TGFb_CIS: Attagene CIS-FACTORIAL HepG2 Assay for human Transforming Growth Factor (TGF) (AID 2282967); details: HepG2 Attagene CIS TGFb reporter, mRNA transcription; actives raise or lower the signal
# In short: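 Bidirectional fitting relative to DMSO gave the endpoint. Underlying data: reporter mRNA from HepG2 cells carrying transiently transfected cis-regulated reporter constructs, harvested 24 h after dosing and analyzed by RT-PCR and capillary electrophoresis.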
# [12] = ATG_VDRE_CIS: Attagene CIS-FACTORIAL HepG2 Assay for human Vitamin D Receptor Element (VDRE) (AID 2282968); details: HepG2 VDRE cis-reporter transcription, actives raise or lower the signal
# In short: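 Measures endogenous factor activity through cis-element-driven reporter transcripts in transiently transfected HepG2. Cells are treated 24 h; reporter mRNA is quantified by RT-PCR and capillary electrophoresis; fitting is bidirectional.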
# [13] = target: Nuclear receptor subfamily 1 group I member 3 (Homo sapiens) (UniProt Q14994); experiment: ATG_CAR_TRANS: Attagene TRANS-FACTORIAL HepG2 Assay for human Constitutive Androstane Receptor (CAR) (AID 2282969; active means hit-call score of the fitted dose curve at least 0.9, where 1 is the maximum;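 further: activators raise reporter mRNA above DMSO so AC50 marks induction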); details: HepG2 Attagene TRANS-FACTORIAL CAR reporter
# In short: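 Signal is reporter mRNA induction relative to DMSO, measured 24 h after dosing by RT-PCR with fluorescent primer extension and capillary electrophoresis. Human HepG2 liver cells carried transiently transfected chimeric NR-Gal4/GAL4-UAS reporter constructs.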
# [14] = ATG_GAL4_TRANS: Attagene TRANS-FACTORIAL HepG2 Assay for GAL4 (Internal Marker) (AID 2282976; active means hit-call score of the fitted dose curve at least 0.9, where 1 is the maximum); details: HepG2 Attagene TRANS GAL4 internal marker reporter
# In short: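 Liver HepG2 line bearing multiplexed GAL4-UAS reporter constructs; 24 h chemical treatment. Transcripts were quantified as fluorescent fragments on capillary electrophoresis after RT-PCR and HpaI cut, with activity fitted upward from DMSO.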
# [15] = ATG_TA_CIS: Attagene CIS-FACTORIAL HepG2 Assay for human TA Basal Promoter (AID 2282964); details: HepG2 Attagene CIS-factorial TA basal promoter reporter; actives raise or lower the signal
# In short: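 Fluorescence from labelled RT-PCR reporter fragments, separated by capillary electrophoresis, gives the signal. Cells: HepG2 transiently carrying multiple reporter units, 24 h chemical dosing. Gain or loss relative to DMSO.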
# [16] = target: Steroid hormone receptor ERR1 (Homo sapiens) (UniProt P11474); experiment: ATG_ERRa_TRANS: Attagene TRANS-FACTORIAL HepG2 Assay for human Estrogen-Related Receptor alpha (ERRa) (AID 2282971; active means hit-call score of the fitted dose curve at least 0.9, where 1 is the maximum); details: HepG2 Attagene TRANS reporter, ERRa transactivation
# In short: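 Signal gain relative to DMSO for an ERRa-Gal4 chimeric receptor, read as reporter mRNA by RT-PCR/capillary electrophoresis. Human HepG2 liver cells, transient multiplex reporter transfection, 24 h chemical exposure.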
# [17] = target: X-box-binding protein 1 (Homo sapiens) (UniProt P17861); experiment: ATG_Xbp1_CIS: Attagene CIS-FACTORIAL HepG2 Assay for human X-box Binding Protein 1 (XBP1) (AID 2282972); details: HepG2 XBP1 cis-element reporter, Attagene multiplex; actives raise or lower the signal
# In short: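 Human hepatoma HepG2, cis-element reporter system, 24 h treatment; mRNA quantified by RT-PCR/CE fluorescence; fit relative to DMSO.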
# [18] = ATG_M_19_TRANS: Attagene TRANS-FACTORIAL HepG2 Assay for M19 Transcription Factor (Internal Marker) (AID 2282974; active means hit-call score of the fitted dose curve at least 0.9, where 1 is the maximum); details: HepG2 Attagene TRANS-FACTORIAL M19 internal marker reporter
# In short: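 HepG2 transiently transfected with GAL4-UAS multiplex reporter constructs, exposed 24 h; reporter RNA quantified by RT-PCR, 6-FAM labeling, HpaI digestion and capillary electrophoresis; internal background marker fitted upward versus DMSO.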
# [19] = target: Estrogen-related receptor gamma (Homo sapiens) (UniProt P62508); experiment: ATG_ERRg_TRANS: Attagene TRANS-FACTORIAL HepG2 Assay for human Estrogen-Related Receptor gamma (ERRg) (AID 2282977; active means hit-call score of the fitted dose curve at least 0.9, where 1 is the maximum;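 further: hits increase reporter signal over DMSO so potencies reflect activators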); details: HepG2 Attagene TRANS reporter, ERRg transactivation
# In short: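 Exogenous NR-Gal4 chimera activity was assessed in HepG2 cells bearing transfected GAL4-UAS reporters. After 24 h dosing, total RNA underwent RT-PCR, fluorescent primer extension and HpaI digestion before capillary electrophoresis, with gain of signal scored against DMSO.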
# [20] = target: Estrogen receptor (Homo sapiens) (UniProt P03372); experiment: ATG_ERa_TRANS: Attagene TRANS-FACTORIAL HepG2 Assay for human Estrogen Receptor alpha (ERa) (AID 2282970; active means hit-call score of the fitted dose curve at least 0.9, where 1 is the maximum); details: HepG2 Attagene TRANS ERa GAL4 reporter, mRNA
# In short: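 Signal derives from fluorescence of labelled reporter PCR fragments separated by capillary electrophoresis. HepG2 cells transiently carrying multiple GAL4-UAS reporter units were treated 24 hours, and induction above DMSO baseline was fitted as activity.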
# Chain of Paired box protein Pax-6 (Homo sapiens) (P26367 whole entry, looked up): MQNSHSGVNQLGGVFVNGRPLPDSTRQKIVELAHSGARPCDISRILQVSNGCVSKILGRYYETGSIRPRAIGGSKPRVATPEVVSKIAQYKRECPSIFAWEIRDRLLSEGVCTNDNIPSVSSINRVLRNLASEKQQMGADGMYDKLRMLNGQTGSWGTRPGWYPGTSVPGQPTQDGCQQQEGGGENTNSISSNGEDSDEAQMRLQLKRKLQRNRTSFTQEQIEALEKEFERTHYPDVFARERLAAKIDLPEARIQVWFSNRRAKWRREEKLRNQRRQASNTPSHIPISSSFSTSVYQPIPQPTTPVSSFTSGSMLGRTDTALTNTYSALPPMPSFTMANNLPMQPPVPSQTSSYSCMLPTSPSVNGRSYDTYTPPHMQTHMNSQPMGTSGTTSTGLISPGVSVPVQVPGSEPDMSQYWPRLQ
# Chain of Transcription factor Sp1 (Homo sapiens) (P08047 whole entry, looked up): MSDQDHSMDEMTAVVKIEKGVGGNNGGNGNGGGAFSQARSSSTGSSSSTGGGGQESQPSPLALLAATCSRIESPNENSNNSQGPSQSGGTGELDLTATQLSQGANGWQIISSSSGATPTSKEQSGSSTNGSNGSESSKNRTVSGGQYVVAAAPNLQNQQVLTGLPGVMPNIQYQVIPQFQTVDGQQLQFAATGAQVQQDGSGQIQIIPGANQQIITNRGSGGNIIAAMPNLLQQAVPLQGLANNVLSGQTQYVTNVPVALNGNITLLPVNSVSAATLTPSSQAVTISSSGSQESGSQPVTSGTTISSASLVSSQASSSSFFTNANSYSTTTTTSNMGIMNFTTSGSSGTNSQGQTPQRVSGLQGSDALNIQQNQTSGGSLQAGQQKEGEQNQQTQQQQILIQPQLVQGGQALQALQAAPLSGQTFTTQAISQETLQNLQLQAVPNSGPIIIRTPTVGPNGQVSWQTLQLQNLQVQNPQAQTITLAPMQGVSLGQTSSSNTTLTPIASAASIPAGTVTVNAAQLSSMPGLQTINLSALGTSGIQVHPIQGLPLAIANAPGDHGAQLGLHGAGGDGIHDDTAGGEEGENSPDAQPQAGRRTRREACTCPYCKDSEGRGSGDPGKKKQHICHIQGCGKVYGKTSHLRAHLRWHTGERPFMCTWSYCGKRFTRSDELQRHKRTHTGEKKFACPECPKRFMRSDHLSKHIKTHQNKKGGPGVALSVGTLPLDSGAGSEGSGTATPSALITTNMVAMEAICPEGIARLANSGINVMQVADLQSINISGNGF
# Chain of X-box-binding protein 1 (Homo sapiens) (P17861 whole entry, looked up): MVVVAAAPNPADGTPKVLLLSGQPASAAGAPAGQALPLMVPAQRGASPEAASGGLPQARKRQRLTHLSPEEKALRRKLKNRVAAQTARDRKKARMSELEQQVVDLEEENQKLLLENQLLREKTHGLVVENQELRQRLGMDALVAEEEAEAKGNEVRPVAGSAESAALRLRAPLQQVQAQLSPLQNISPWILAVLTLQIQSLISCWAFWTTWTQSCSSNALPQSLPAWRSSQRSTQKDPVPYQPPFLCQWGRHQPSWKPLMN
# Chain of Signal transducer and activator of transcription 3 (Homo sapiens) (P40763 whole entry, looked up): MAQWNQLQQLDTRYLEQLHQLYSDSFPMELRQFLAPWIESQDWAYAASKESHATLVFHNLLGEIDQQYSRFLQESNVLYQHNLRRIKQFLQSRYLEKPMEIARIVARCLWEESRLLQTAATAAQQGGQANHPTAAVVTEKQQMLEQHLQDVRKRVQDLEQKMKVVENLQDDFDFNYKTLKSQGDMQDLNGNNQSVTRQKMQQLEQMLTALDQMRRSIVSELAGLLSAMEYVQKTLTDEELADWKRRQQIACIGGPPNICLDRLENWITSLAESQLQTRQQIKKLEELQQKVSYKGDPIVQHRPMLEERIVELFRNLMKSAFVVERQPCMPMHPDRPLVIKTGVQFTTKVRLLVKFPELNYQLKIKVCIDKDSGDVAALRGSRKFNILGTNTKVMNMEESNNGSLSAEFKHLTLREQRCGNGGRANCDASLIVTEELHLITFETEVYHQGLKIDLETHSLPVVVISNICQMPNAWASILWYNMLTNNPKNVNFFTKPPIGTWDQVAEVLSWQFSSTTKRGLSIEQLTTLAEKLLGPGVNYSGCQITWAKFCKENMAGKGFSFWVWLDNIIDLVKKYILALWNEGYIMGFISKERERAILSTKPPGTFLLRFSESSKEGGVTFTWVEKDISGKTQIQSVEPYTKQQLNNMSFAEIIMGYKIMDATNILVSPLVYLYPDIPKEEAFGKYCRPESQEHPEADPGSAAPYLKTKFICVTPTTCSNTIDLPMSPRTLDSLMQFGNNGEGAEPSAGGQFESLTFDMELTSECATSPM
# Chain of Nuclear receptor subfamily 1 group I member 3 (Homo sapiens) (Q14994 whole entry, looked up, the tested form may be a part): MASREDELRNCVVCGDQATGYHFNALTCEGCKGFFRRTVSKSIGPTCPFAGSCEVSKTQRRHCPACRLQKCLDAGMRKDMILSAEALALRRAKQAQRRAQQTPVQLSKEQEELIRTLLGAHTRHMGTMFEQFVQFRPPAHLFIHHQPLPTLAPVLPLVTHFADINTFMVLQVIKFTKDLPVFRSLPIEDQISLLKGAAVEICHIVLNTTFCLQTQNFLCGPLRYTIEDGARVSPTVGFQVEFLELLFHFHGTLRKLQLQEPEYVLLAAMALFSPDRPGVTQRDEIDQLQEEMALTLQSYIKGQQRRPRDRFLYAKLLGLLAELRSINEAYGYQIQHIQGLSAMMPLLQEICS
# Chain of Steroid hormone receptor ERR1 (Homo sapiens) (P11474 whole entry, looked up, the tested form may be a part): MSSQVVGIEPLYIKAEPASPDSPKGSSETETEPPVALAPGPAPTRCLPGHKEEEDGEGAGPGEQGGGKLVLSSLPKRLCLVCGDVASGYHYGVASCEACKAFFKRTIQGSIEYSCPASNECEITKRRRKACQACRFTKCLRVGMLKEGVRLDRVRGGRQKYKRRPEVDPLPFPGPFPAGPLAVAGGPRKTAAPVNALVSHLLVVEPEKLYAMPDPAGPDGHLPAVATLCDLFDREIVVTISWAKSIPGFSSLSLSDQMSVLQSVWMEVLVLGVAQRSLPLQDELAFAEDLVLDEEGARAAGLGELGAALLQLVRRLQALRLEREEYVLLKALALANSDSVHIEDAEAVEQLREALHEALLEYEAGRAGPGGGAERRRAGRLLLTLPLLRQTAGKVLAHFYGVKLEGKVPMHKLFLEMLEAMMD
# Chain of Estrogen receptor (Homo sapiens) (P03372 whole entry, looked up, the tested form may be a part): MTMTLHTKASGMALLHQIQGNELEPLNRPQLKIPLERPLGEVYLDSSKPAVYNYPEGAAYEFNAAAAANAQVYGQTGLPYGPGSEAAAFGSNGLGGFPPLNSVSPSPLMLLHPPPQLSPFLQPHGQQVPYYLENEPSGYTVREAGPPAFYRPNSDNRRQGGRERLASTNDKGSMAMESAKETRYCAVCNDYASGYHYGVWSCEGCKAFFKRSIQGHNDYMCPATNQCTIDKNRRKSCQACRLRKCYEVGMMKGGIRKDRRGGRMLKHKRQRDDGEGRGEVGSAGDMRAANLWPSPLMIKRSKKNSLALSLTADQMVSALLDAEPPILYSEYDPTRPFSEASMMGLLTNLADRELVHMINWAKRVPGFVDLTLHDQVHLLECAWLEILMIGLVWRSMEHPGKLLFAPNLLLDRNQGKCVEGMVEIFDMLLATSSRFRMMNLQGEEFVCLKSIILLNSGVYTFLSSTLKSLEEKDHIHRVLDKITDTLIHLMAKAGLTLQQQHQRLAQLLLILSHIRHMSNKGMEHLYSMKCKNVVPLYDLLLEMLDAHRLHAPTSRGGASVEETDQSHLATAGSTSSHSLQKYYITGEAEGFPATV
# Chain of Estrogen-related receptor gamma (Homo sapiens) (P62508 whole entry, looked up, the tested form may be a part): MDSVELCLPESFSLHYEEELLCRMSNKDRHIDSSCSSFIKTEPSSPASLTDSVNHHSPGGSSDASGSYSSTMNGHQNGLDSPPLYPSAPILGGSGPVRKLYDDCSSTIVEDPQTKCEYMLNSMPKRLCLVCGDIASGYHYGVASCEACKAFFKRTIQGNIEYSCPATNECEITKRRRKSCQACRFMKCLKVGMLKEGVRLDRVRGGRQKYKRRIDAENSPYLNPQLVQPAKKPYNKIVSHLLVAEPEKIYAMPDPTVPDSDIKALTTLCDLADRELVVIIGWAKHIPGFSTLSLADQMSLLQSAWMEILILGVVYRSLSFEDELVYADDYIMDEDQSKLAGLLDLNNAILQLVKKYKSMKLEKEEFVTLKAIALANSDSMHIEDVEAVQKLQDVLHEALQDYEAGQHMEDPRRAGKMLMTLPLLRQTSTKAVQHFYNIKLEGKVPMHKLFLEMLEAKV
structure (smiles),measurement,setting,value
O=C(O)CCCCCCCCC(=O)O,outcome,[1],inactive
same,outcome,[2],inactive
same,outcome,[3],inactive
same,outcome,[4],inactive
same,outcome,[5],inactive
same,outcome,[6],inactive
same,outcome,[7],inactive
same,outcome,[8],inactive
same,outcome,[9],inactive
same,outcome,[10],inactive
same,outcome,[11],inactive
same,outcome,[12],inactive
same,outcome,[13],inactive
same,outcome,[14],inactive
c1ccc2cc(Nc3ccc(Nc4ccc5ccccc5c4)cc3)ccc2c1,outcome,[1],inactive
same,outcome,[2],inactive
same,AC50,[4],5.31 µM (active)
same,outcome,[5],inactive
same,outcome,[6],inactive
same,outcome,[7],inactive
same,outcome,[8],inactive
same,outcome,[15],inactive
same,outcome,[9],inactive
same,outcome,[10],inactive
same,outcome,[11],inactive
same,outcome,[12],inactive
same,outcome,[13],inactive
same,outcome,[16],inactive
same,outcome,[17],inactive
same,outcome,[18],inactive
same,outcome,[14],inactive
same,outcome,[19],inactive
Brc1ccc(Br)c(Br)c1,outcome,[1],inactive
same,outcome,[2],inactive
same,outcome,[4],inactive
same,outcome,[5],inactive
same,outcome,[6],inactive
same,outcome,[7],inactive
same,outcome,[8],inactive
same,outcome,[15],inactive
same,outcome,[9],inactive
same,outcome,[10],inactive
same,outcome,[11],inactive
same,outcome,[12],inactive
same,outcome,[20],inactive
same,outcome,[17],inactive
same,outcome,[18],inactive
CCOc1ccccc1O,outcome,[1],inactive
same,outcome,[2],inactive
same,outcome,[3],inactive
same,outcome,[5],inactive
same,outcome,[7],inactive
same,outcome,[8],inactive
same,outcome,[15],inactive
same,outcome,[9],inactive
same,outcome,[10],inactive
same,outcome,[11],inactive
same,outcome,[12],inactive
same,outcome,[14],inactive
c1ccc(CN(Cc2ccccc2)Cc2ccccc2)cc1,outcome,[1],inactive
same,AC50,[2],2.51 µM (active)
same,outcome,[4],inactive
same,outcome,[5],inactive
same,AC50,[6],165 µM (active)
same,outcome,[7],inactive
same,outcome,[8],inactive
same,outcome,[15],inactive
same,outcome,[9],inactive
same,outcome,[10],inactive
same,outcome,[11],inactive
same,outcome,[12],inactive
same,outcome,[13],inactive
same,outcome,[17],inactive
Clc1cc(Cl)c(-c2c(Cl)c(Cl)cc(Cl)c2Cl)cc1Cl,outcome,[1],inactive
same,AC50,[2],3.45 µM (active)
same,outcome,[3],inactive
same,outcome,[5],inactive
same,AC50,[6],50 µM (active)
same,outcome,[8],inactive
same,outcome,[15],inactive
same,outcome,[9],inactive
same,outcome,[10],inactive
same,outcome,[11],inactive
same,outcome,[12],inactive
same,outcome,[16],inactive
same,outcome,[17],inactive
same,outcome,[18],inactive
